Screening data from PubChem.
Pf apPOL inh: Pf-apPOL inhibitors, biochemical, fluorescence. Plasmodium falciparum apicoplast DNA polymerase (apPOL). Recombinant Pf-apPOL, molecular beacon fluorescence, 1.5 h. inhibition, % at 10 µM. hit rate 0.25% among 210,000. AID 1794808, 2022
mHTT CaM bind: mutant huntingtin-calmodulin interaction inhibitors – biochemical, AlphaScreen, primary screen. P42858. AlphaScreen His-mHTT/GST-CaM binding, luminescence. inhibition, % at 15 µM. hit rate 3.6% among 190,000
Each line names hits and unclear results; the compound was inactive in the other large screens. Compounds with a hit are over-represented: about 3.5% of the library has one in this group of screens. Rule as the data show it: active = inhibition above about 50%; inactive = the rest.

Oc1c(CN2CCCCC2)cc(CN2CCCCC2)nc1-c1ccccc1	none
CC1=NN(c2ccccc2)C(=O)/C1=C/N(O)Cc1ccccc1	none
COc1ccc(N2C(c3cc(OC)cc(OC)c3)=Cc3ccccc3C2CC(C)=O)cc1 (stereo not given)	none
O=C(Nc1ccc(Cl)c(Cl)c1)c1cnc2n(c1=O)CCS2	none
O=c1/c(=C/C=C/c2ccccc2)sc2nc(-c3cccs3)nn12	mHTT CaM bind 52.0
N#CC1=C(N)SC(N)=C(C#N)C1c1ccc(Cl)c([N+](=O)[O-])c1	mHTT CaM bind 77
O=C(Cc1cccs1)Nc1nnc(C2CC(=O)N(c3ccccc3)C2)o1 (stereo not given)	mHTT CaM bind 60
O=C1CC(c2ccccc2)CC2=C1C(c1ccccc1F)Nc1ccccc1N2 (stereo not given)	none
CN1CCCc2cc(C(CNC(=O)C(=O)Nc3ccc4c(c3)OCCO4)N(C)C)ccc21 (stereo not given)	none
O=C(NCc1cccnc1)C1CCN(c2cnn(Cc3ccccc3)c(=O)c2)CC1	none
COc1ccc(C2=NN(C(=O)CN3CCCCC3)C(c3ccccc3Cl)C2)cc1 (stereo not given)	none
CN(C)CCn1c2c(c3ccccc31)CCCn1nnnc1-2	mHTT CaM bind 56.0
Cc1nc(-c2ccncc2)nc2c1CCC(=O)N2Cc1ccncc1	none
Cc1ccc(CN2CCc3c(cc(C(=O)NCc4ccco4)n3C)C2)cc1	mHTT CaM bind 62
CC1=C(C(=O)Nc2cccc(C)c2C)C(c2c(Cl)cccc2Cl)NC(=O)N1 (stereo not given)	none
CN(C)CCCN(C(=O)c1nc2ccccc2s1)c1nc2c(Cl)cccc2s1	none
Cc1cccc(NS(=O)(=O)c2cn(C)c3ncccc23)c1	Pf apPOL inh 88.0, mHTT CaM bind 59.0
Cc1nc(C2CCCN(C(=O)C3(c4ccccc4)CC3)C2)n[nH]1 (stereo not given)	none
Oc1cccc2ccc(/C=C/c3cc4c(cc3Cl)OCO4)nc12	mHTT CaM bind 56.0
COc1cccc(C2N(c3ccc(Cl)c(Cl)c3)C(=O)C3CCCN32)c1OC (stereo not given)	mHTT CaM bind 100
O=C(c1ccc(F)cc1)N1CCC(CCNS(=O)(=O)c2cccc3nsnc23)CC1	none
O=C(Cc1cccc(F)c1)N1CCCC(c2ccnc(-c3cccc(F)c3)n2)C1 (stereo not given)	none
Cc1ccc(CN2CCc3nc(N4CCC(C)CC4)ncc3C2)cc1	none
COc1ccc(N2COc3ccc4c(c3C2)OC(=Cc2ccc(OC)c(OC)c2)C4=O)cc1	none
COc1ccc(CN(CCC(c2ccccc2OC)C2CCOC(C)(C)C2)C(C)=O)cc1 (stereo not given)	none
Cc1ccc(-n2nc3c(c2NC(=O)c2ccco2)CSC3)cc1	none
CC(C)n1cc2cc(C(=O)N(C)Cc3ccccc3)sc2c1	mHTT CaM bind 86
Cc1c(C#N)sc2nc(-c3ccccc3)nc(N=CN(C)C)c12	none
O=C(c1cccc(Cl)c1)N1N=C(C(F)(F)F)CC1(O)c1ccc(Cl)cc1 (stereo not given)	mHTT CaM bind 76.0
CCc1[nH]nc2c1C1(C(C#N)=C(N)O2)c2ccccc2-c2ccccc21	none
Cc1cc(C)cc(-n2nc3c(c2NC(=O)c2ccco2)CSC3)c1	mHTT CaM bind 65
Cc1ccc(CNC(=O)c2csc(-c3cn(C)c4ncccc34)n2)cc1C	none
OCc1nc2ccccc2n1CC(O)COc1ccc(Br)cc1 (stereo not given)	mHTT CaM bind 73
O=C(Nc1nnc(-c2ccsc2)o1)C1(c2ccccc2)CCOCC1	mHTT CaM bind 99.7
COC(=O)COc1cc2c(-c3cc4cccc(OC)c4o3)cc(=O)oc2cc1C	none
COc1cc(C2C3=C(Nc4c2c(=O)[nH]c(=O)n4C)c2ccccc2C3=O)ccc1O (stereo not given)	none
CCC(C)NC(=O)c1ccc(-c2csc(C)n2)cc1 (stereo not given)	none
COc1ccc(C(C[N+](=O)[O-])c2c(C)[nH]c3ccccc23)c(OC)c1 (stereo not given)	mHTT CaM bind 63
CCCCNC(=O)CCS(=O)(=O)Cc1ccccc1Cl	none
Cc1ccc(S(=O)(=O)N(C)c2ccc(N)cc2)cc1	none
COc1ccc(C(=O)Nc2ccc(N3CCOCC3)cc2)cc1	none
O=C1NC(=O)/C(=C/c2ccc(Cl)cc2Cl)S1	none
CC(C)[C@@H]1CC[C@@H](C)C[C@@H]1OC(=O)C(O)C(O)C(=O)O[C@H]1C[C@H](C)CC[C@H]1C(C)C (stereo not given in full)	none (no result: Pf apPOL inh)
Cc1ccc2c(c1)c1c3n2CCN(C=O)C3CCC1 (stereo not given)	none
O=C(CCCn1nc(-c2ccc(F)cc2)ccc1=O)Nc1ccc2cn[nH]c2c1	none
C=C(C)Cn1c(C(=O)N2CCN(C)CC2)cc2sc(C)cc21	none
O=C(Oc1ccc2c(c1)OC(=Cc1ccco1)C2=O)c1cccs1	mHTT CaM bind 58.2
CCc1ccc(/C=C2\C(=O)Nc3ccc(Cl)cc32)cc1	none
COCCNC(=O)C(=O)Nc1ccc([N+](=O)[O-])cc1	none
COc1ccc(N2CC(c3nnc(NC(=O)Cc4cccc(OC)c4)o3)CC2=O)cc1 (stereo not given)	mHTT CaM bind 53
O=C1c2ccccc2C(=O)c2c1oc1c3c(ccc21)OCN(CC1CCCO1)C3 (stereo not given)	none
c1cnc(-c2n[nH]c(C3CCCNC3)n2)cn1 (stereo not given)	mHTT CaM bind 72
COC(=O)C=C(ON=C(N)c1ccc(Cl)cc1)C(=O)OC	none (no result: mHTT CaM bind)
Cc1sc2c(c1C)C(=O)NC1(N2)C(=O)N(Cc2ccccc2F)c2ccccc21 (stereo not given)	mHTT CaM bind 53
O=C(O)c1cccc2nccnc12	none
COc1ccc(C(=O)N2CC(=O)Nc3ccc(C)cc3C2c2ccc(F)cc2)cc1OC (stereo not given)	none
CCc1ccc(-c2cn3ccn(-c4cccc(OC)c4)c(=O)c3n2)cc1	none
CC(C)c1ccc(C2C3CN(C)CC=C3C(C#N)=C(N)C2(C#N)C#N)cc1 (stereo not given)	none
O=C(NCc1ccccc1)c1cc2cn(C3CC3)cc2s1	none
CN(C)c1ccc(C=Nc2nc(-c3ccccc3)cs2)cc1	mHTT CaM bind 65.0
O=C(CSc1nc(=O)[nH]c2c1CCC2)c1ccc(Cl)cc1	Pf apPOL inh 76
C[C@@H](c1ccccc1)N1C[C@@H](COCc2ccccc2)Oc2cc(N3CC[C@H](O)C3)ccc2S1(=O)=O	mHTT CaM bind 55.4
COc1cccc(N2CCN(C(=O)c3ccc4c(c3)NC(=O)C3CCCCN43)CC2)c1 (stereo not given)	none
Cc1cc(C)c(C)c(S(=O)(=O)N2CCC(c3noc(-c4ccc(F)cc4)n3)CC2)c1C	none
CCN(CC)C(=O)C1CCN(c2nc3ccc(-c4cccs4)nc3s2)CC1	mHTT CaM bind 64
Cc1ccc2n1CCN(C(=O)NCCc1ccccc1)C2C(C)C (stereo not given)	mHTT CaM bind 54
CC(C)CCN1CC(=O)N(Cc2ccc(Cl)cc2)C(c2cccnc2)C1=O (stereo not given)	none
CCCCCCNC(=O)C1CCCN(c2ncc(-c3ccccc3)cn2)C1 (stereo not given)	none
O=C1OC(c2ccccc2)=C/C1=C1/c2ccccc2-c2ncccc21	mHTT CaM bind 67.0
COc1ccc(OC)c(C=C2Oc3c(ccc4c3CN(Cc3ccncc3)CO4)C2=O)c1	none
O=C(Nc1c(Cl)cccc1Cl)C1(c2ccccc2)CCOCC1	Pf apPOL inh 85.8
O=[N+]([O-])c1ccc(N=Cc2cc3c(cc2[N+](=O)[O-])OCO3)cc1	none
